A selection: hits, their analogues and other compounds. The true share with any hit is near 12%.
USP17 block – human USP17-like deubiquitinase inhibition. A8MUK1. purified USP17, Ub-rhodamine cleavage fluorescence, 3 h. inhibition, % at 50 µM. hit rate 6.5% among 47,000. AID 1645855
USP30 block – human USP30 deubiquitinase inhibition; hit rate 5.3% among 47,000; Q70CQ3; inhibition, % at 25 µM; purified USP30, Ub-rhodamine cleavage fluorescence
Target sequence (Q70CQ3 whole entry, looked up): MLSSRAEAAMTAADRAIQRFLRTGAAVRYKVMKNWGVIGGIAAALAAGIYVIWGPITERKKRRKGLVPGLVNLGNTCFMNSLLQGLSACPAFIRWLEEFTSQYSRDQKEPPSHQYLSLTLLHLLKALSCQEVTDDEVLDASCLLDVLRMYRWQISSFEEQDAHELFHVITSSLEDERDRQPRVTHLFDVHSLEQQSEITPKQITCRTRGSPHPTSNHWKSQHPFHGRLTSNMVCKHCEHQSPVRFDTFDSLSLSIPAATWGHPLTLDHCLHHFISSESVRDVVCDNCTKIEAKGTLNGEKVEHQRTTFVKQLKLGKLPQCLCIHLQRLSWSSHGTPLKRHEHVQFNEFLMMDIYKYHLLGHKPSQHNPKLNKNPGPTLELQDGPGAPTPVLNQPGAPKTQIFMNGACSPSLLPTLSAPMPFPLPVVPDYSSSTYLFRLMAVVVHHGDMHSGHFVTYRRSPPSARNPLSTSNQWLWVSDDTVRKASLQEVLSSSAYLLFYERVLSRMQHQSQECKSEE
USP28 block – human USP28 deubiquitinase inhibition | purified USP28, Ub-rhodamine cleavage fluorescence, 30 min | inhibition, % at 25 µM | hit rate 3% among 47,000 | Q96RU2
OTUD3 block – blocks human OTUD3 ubiquitin-rhodamine cleavage; Q5T2D3; purified OTUD3, Ub-rhodamine fluorescence, 2 h; inhibition, % at 25 µM; hit rate 0.7% among 47,000; AID 1645858
Hits are given with their value; 0 = inactive; - = no result given. No stated cut-off is given here; in the data, active means inhibition above about 30%; inactive means the rest.

SMILES	USP17 block	USP30 block	USP28 block	OTUD3 block
N#Cc1ccc(OCC(=O)Nc2ccccc2Oc2ccccc2)cc1	0	0	0	0
CC(=O)Nc1ccc(S(=O)(=O)N2CCCC2c2ccccc2)cc1 (stereo unspecified)	0	0	0	0
O=C(NC1CCCCC1)c1ccc(NC(=O)c2nsc3ccccc23)cc1	0	0	0	0
COc1cccc(C2CC(=O)Nc3ccsc32)c1OCc1ccccc1 (stereo unspecified)	0	41	0	0
Cc1ccc(S(=O)(=O)Nc2ccc(S(=O)(=O)Nc3ccc(F)cc3)cc2)cc1	0	0	0	0
Cc1nn(C)cc1C(=O)N1CCOC(c2cccc(Nc3ccc(F)cn3)n2)C1 (stereo unspecified)	0	0	0	0
COc1ccc(CNC(=O)CSc2nc3nc(C)ccc3o2)cc1	52.1	0	0	0
CC(=O)Nc1cccc(C(=O)Nc2ncc(C)s2)c1	0	0	0	0
COCCN1C(=O)CO[C@H]2CN(C(=O)c3cn4cc(C)ccc4n3)C[C@@H]21	0	0	0	0
O=C(CN(C(=O)CCC(=O)Nc1ccccn1)c1cccc(F)c1)NCc1ccc(F)cc1	0	33	0	0
COc1ccccc1-c1nc(-c2nnn(Cc3ccccc3)c2C)no1	0	0	45.3	0
Cn1c(=O)c2c(ncn2CC(=O)OCC(=O)Nc2cccc(Cl)c2)n(C)c1=O	0	0	0	0
Cc1cc(C)n(CC(=O)N2CCC3(CC(Nc4ccncn4)C3)C2)n1 (stereo unspecified)	0	0	0	0
c1ccc2c(c1)ccc1nnc(-c3ccc4c(c3)OCO4)n12	37	58	61	0
CCn1c(=O)c(C(=O)NCc2ccccc2Cl)nc2cccnc21	0	0	0	0
O=S(=O)(c1ccc2c(c1)OCCCO2)N1CCN(Cc2nc3ccccc3s2)CC1	0	0	0	0
CC(Sc1nnc(-c2ccccc2F)n1CCc1ccccc1)C(=O)N(C)c1ccccc1 (stereo unspecified)	0	0	0	0
O=C(CC1SC(N2CCOCC2)=NC1=O)Nc1cccc([N+](=O)[O-])c1 (stereo unspecified)	0	31	0	0
Cc1nn(CC(=O)c2ccc3c(c2)NC(=O)CO3)c(C)c1[N+](=O)[O-]	0	0	32	0
CC(=O)c1cccc(NC(=O)c2ccc(CN(c3ccc(C)c(C)c3)S(C)(=O)=O)cc2)c1	0	0	73	0
COc1ccc(-c2n[nH]n3c2nc(=O)c2ccc(C(=O)NC4CCCC4)cc23)cc1	0	0	0	0
CC(C)=CCc1c2c(c3occ(-c4ccc(O)c(O)c4)c(=O)c3c1O)C=CC(C)(C)O2	85.9	78.7	68.9	80.6
c1nc(-c2ccc3c(c2)OCCO3)cc(N2CCCN(Cc3ncc[nH]3)CC2)n1	0	0	0	0
Cc1nc(N2CCCC2)ncc1C(=O)Nc1ccc(F)c(F)c1	0	53.1	0	0
COc1ccc(CNc2ncnc3sccc23)cc1OC	0	0	0	0
SMILES	USP17 block	USP30 block	USP28 block	OTUD3 block
Cc1nn(-c2ccc(Cl)cc2)c2[nH]c(=O)c(CNc3ccc(C(C)(C)C)cc3)cc12	39	0	0	0
CC(O)c1nc2ccccc2n1CC(=O)N1CCCCC1 (stereo unspecified)	0	-	-	0
COc1cc(-n2c(=O)c3ccccc3n(CC(=O)NCC3CCCO3)c2=O)cc(OC)c1OC (stereo unspecified)	0	0	0	0
COc1ccc(-c2nnc(-c3ccccc3)o2)cc1S(=O)(=O)N1CCCC1	0	0	0	0
Fc1ccccc1-c1nnc(SCc2ccccc2)n1Cc1ccccc1	48	56	64	35
O=C(COC(=O)c1ccccc1F)Nc1ccc2[nH]c(=O)[nH]c2c1	0	0	36.6	0
COc1cccc(-c2cc(C(=O)N3CCC4(CC3)OCCO4)[nH]n2)c1	0	0	0	0
COCCn1c(C)cc(C(=O)CSc2ccc(Cl)cc2)c1C	0	0	30.1	0
O=C(NCc1ccncc1)c1ccc(Cn2cnc3ccccc3c2=O)o1	0	0	0	0
COC(=O)c1ccc(Cn2cnc3ccc(F)cc3c2=O)o1	0	0	87	0
Cc1cc(F)ccc1NS(=O)(=O)c1c[nH]c2ccc([N+](=O)[O-])cc12	45.7	41.8	0	0
CCNC(=O)c1nc(C(=O)NCC(C)c2ccccc2)cs1 (stereo unspecified)	0	0	0	0
Cc1cccc2sc(NC(=O)c3nnn(-c4ccc(F)cc4)n3)nc12	56.2	0	0	0
CCc1cc(C(=O)c2ccc(OC)cc2)c(NC(=O)CN2CCCCC2)s1	0	74	0	0
CN(C)c1nnc(-c2nnc(C3CC3)o2)c2ccccc12	0	0	0	0
COc1ccc(Cl)cc1NC(=O)C1Nc2ccccc2S(=O)(=O)N1 (stereo unspecified)	0	0	0	0
CC(=O)N1CCCc2cc(S(=O)(=O)CCC(=O)Nc3ccc(Br)c(C)c3)ccc21	0	0	0	0
O=C(Cc1ccccc1F)Nc1nc(-c2ccco2)c(-c2ccco2)s1	-	0	43.0	57.5
Cc1onc(-c2cccnc2)c1C(=O)NCCCN1CCCC1	0	0	0	0
Cc1ccc(NC(=O)CSc2nc3ncc(Br)cc3[nH]2)cc1C	59.9	-	-	0
O=C(COC(=O)c1ccc(F)cc1)Nc1ccc2[nH]c(=O)[nH]c2c1	0	0	0	0
CN1C[C@@]23CN(C(=O)c4ccccn4)C[C@@H](C[C@@H]2S1(=O)=O)O3	0	0	0	0
CCn1c(=O)c2cc(C(=O)Nc3ccc(OC)c(OC)c3)nn2c2ccccc21	0	0	0	0
COc1cc(C)c(S(=O)(=O)Nc2cnc(N3CCCC3)nc2)cc1C	-	0	0	0
COc1cccc(CNC(=O)C2CCCN(S(=O)(=O)N3CCCCCC3)C2)c1OC (stereo unspecified)	0	0	0	0
SMILES	USP17 block	USP30 block	USP28 block	OTUD3 block
Cc1ccc(-n2nnc(C(=O)NC3CCCCC3)c2N)cc1	53	0	0	0
CC(=O)Nc1cc(-c2ccccc2)nn(CC(=O)Nc2cc(F)cc(F)c2)c1=O	0	0	0	0
c1ccc(CN(Cc2ccccc2)c2c3c(nc4ncnn24)CCC3)cc1	0	38.6	0	0
COC(=O)c1c(C)nn(C)c1-c1ccno1	0	30.8	0	0
Cc1ccccc1OCC(=O)N1CC2CC1C(=O)O2 (stereo unspecified)	0	0	0	0
O=C(COc1ccccc1F)N1CCSc2ccc(Cl)cc21	32	34	41	0
O=C(c1ccnn1-c1ccc2ccc(-c3ccncc3)cn12)N1CCOCC1	0	0	0	0
CN(C(=O)c1cccs1)c1nc2c(s1)CCc1occc1-2	37	0	0	0
O=C(CCc1nnc2ccc(N3CCCCC3)nn12)NC1CCN(Cc2ccccc2)CC1	0	0	0	0
COc1ccc([N+](=O)[O-])cc1C1N(c2ccccc2)CCN1c1ccccc1	31.1	0	0	0
CCNS(=O)(=O)c1ccc(-c2ccc(-n3cnnn3)cc2)cc1	0	0	0	0
